Data published in ChEMBL document CHEMBL4513216, “Probing the Open Global Health Chemical Diversity Library for Multistage-Active Starting Points for Next-Generation Antimalarials” (ACS Infect Dis, 2020).
About 2,700 (4%) of roughly 68,000 compounds showed an effect of 50% or more. This excerpt belongs to a sample that is enriched for strong results.

System: Plasmodium berghei
Experiment: Screen against P. berghei liver stage (PbLuc), transformed with Luciferase, at 2uM
Format: functional, HepG2
Conditions: tested at 2 uM

Compound | INHIBITION [%]
CCc1nnc2n1CCN(c1nc(C)cc(N(C)C)n1)C2 | 62.51
CCc1ccc(-c2cc(C(F)(F)F)nc(N3CCC(N)CC3)n2)cc1 | 16.36
CCCc1ccc(C(=O)N2Cc3c(Cn4ccnc4)nn(C)c3C2)cc1 | 1.81
Cc1ccc(CN2CCc3[nH]nc(C(=O)N4CCNC(=O)C4)c3C2)s1 | 57.85
Cc1nn(C)cc1CN1C[C@H]2CC[C@@H](C1)N(Cc1c(C)noc1C)C2=O | 35.46
C[S+]([O-])c1nncn1CC(=O)c1ccc2c(c1)CCC2 (configuration not stated) | 61.82
Clc1ccccc1OC1CN(CC2CCOC2)C1 (configuration not stated) | -14.36
Cc1cnn(CC2CN(CC(=O)N(C)Cc3ccsc3)CCO2)c1 (configuration not stated) | 47.84
Cc1cc(C)c(CNC(=O)NC(C)c2ccc3c(c2)CCC3)c(=O)[nH]1 (configuration not stated) | 50.05
O=C1O[C@@H]2CN(c3ncccn3)C[C@@H]2N1CCCc1ccc(F)cc1 | 17.48
CCN(C)C(=O)[C@H]1C[C@@](CC(C)C)(C(=O)OC)N(C)[C@H]1c1cccnc1 | 59.03
CN(C)C(=O)n1c(C(=O)NC(C)(C)CO)cc2c1c1ccccc1n2C | 50.35
COC1COC2(CCN(Cc3cccc(Cl)c3)CC2)C1 (configuration not stated) | 23.81
OC(CN1CCN(CC2CCCCC2)CC1)c1ccccc1 (configuration not stated) | 12.55
CC(C)N(C)Cc1ncn2c1CN(C(=O)C1CCCO1)CCC2 (configuration not stated) | 21.7
Cc1ccc(C(=O)N2CCn3c(COCC4CC4)cnc3C2C)nc1 (configuration not stated) | -4.95
c1ccc(CN2CCc3nnc(CN4CCCCC4)n3CC2)nc1 | 2.71
OC(CNCCn1cccn1)c1cccc(Br)c1 (configuration not stated) | -69.91
COc1ccccc1C(C)CC(=O)N1CC[C@H](O)C1 (some centres not stated) | -22.65
Cc1cc(C(=O)N2CC[C@@H]3CN(CCC(C)C)S(=O)(=O)[C@@H]3CC2)no1 | 36.44
C[C@]1(O)CCN(Cc2ncccc2F)C[C@@H]1Oc1ccccc1 | 51.99
CC(=O)NCCNC(=O)NCCCc1cccc(F)c1 | 31.55
Cc1nc[nH]c1C(=O)N1CCC2(CN(C)C(=O)O2)C1 (configuration not stated) | 36.22

Compound | INHIBITION [%]
Cc1cccc(CN2CC[C@@H]3[C@@H]2CCN3C(=O)c2cnoc2C)n1 | -15.6
CCSc1ncc(-c2nccn2CCN(C)C)cn1 | 59.03
CS(=O)(=O)NCCNC(=O)Cc1ccc(Br)s1 | 12.55
COc1ccc(NC(=O)N2CCC(c3noc(C)n3)CC2)cc1C | -30.88
Cc1nnc([C@]23COC[C@H]2CN(Cc2nccs2)C3)o1 | 51.36
Cc1cccc(N(CCC(N)=O)CC(=O)Nc2cc(Cl)ccc2Cl)c1 | -10.14
Cc1nc(CN2C(=O)COC3(CCN(CC4CC4)CC3)C2C)cs1 (configuration not stated) | 35.26
Cc1cc(C(=O)N(CC(F)(F)F)C2CCOCC2)c(C)o1 | 7.68
Cc1occc1C(=O)N1CCC2(CCC(=O)N(CC(N)=O)C2)CC1 | -26.32
COCCOc1ccc(NC(=O)C2CC(=O)N(C3CC3)C2)cn1 (configuration not stated) | -45.07
O=C(NCc1cnc2n1CCN(CC1CC1)CC2)C1CCC1 | 15.42
CCS(=O)(=O)N1CCc2nc(N3CCOCC3)nc(N(C)C)c2CC1 | 21.57
O=C(NCc1nnc2ccccn12)N1CCc2sccc2C1 | 30.31
COc1ccccc1CNC(Cc1cccs1)c1nc(C)c(C)s1 (configuration not stated) | 46.15
CN1CCOC(CNCC(=O)NCCc2ccc(F)cc2)C1 (configuration not stated) | -8.14
FC(F)(F)c1nc(NC2CCCC2)c2ccccc2n1 | 15.52
CC(OCC1CC1)C(=O)Nc1cccc(C(=O)Nc2ccccn2)c1 (configuration not stated) | -5.74
Cc1nc(C)n(CC2CCCN(c3ncnc4ccsc34)C2)n1 (configuration not stated) | -20.93
CCc1nnc2n1CCN(C(=O)c1cc3ccc(F)cc3nc1C)C2 | 54.85
Cc1cc(S(=O)(=O)N2CC[C@@H](O)C2)c(Cl)cc1F | -54.78
CC(Nc1ccc2c(c1)CCC2)c1nc(C2CC2)no1 (configuration not stated) | 6.47
CCOCCN1CCCC1CS(N)(=O)=O (configuration not stated) | -7.76
O=C(N1CCOCC1)N1CCc2[nH]nc(COc3cccc(Cl)c3)c2C1 | 5.04

Compound | INHIBITION [%]
CCC(C)C(=O)N(C)Cc1cc(F)ccc1N1CCC(OC)CC1 (configuration not stated) | 15.56
Cc1ncsc1CN1Cc2cn(C)nc2C(COCC2CC2)C1 (configuration not stated) | -64.59
CCS(=O)(=O)N1CCC(c2cc3n(n2)[C@@H](C(F)(F)F)C[C@@H](C)N3)CC1 | -22.38
O=C(Cc1ccccn1)N1CCCC(c2nccn2CC2CCC2)C1 (configuration not stated) | 54.47
Cc1nn(C)c(Cl)c1C1CCCN1C(=O)c1cc[nH]n1 (configuration not stated) | 47.57
CC1=Nc2c(c(=O)[nH]n2C(C)C)C(c2ccccc2)S1 (configuration not stated) | 18.37
CN(Cc1ccncc1)C1COC2(CCN(Cc3ccco3)CC2)C1 (configuration not stated) | 45.36
Cc1cc(-c2cc(S(=O)(=O)N3C[C@H](C4CC4)[C@@H](N)C3)c(C)s2)on1 | 14.95
CC(=O)Nc1ccc(CNc2ccn(Cc3ccccc3)n2)cc1 | 35.56
CC(=O)Nc1cnc(Oc2ccccc2F)nc1 | 8.41
COCCOc1cccc(C(=O)N2CCCC(n3ccnc3C)C2)c1 (configuration not stated) | 27.55
CCCc1cnc(C)nc1NCCc1nc(C)cc(=O)[nH]1 | 20.14
Cc1cc(NCCC(=O)NC2CCCC2)nc(-c2ccncc2)n1 | -82.36
Cc1nc(COCc2cnc3n2CCN(CC2CCC2)C3C)cs1 (configuration not stated) | 25.35
Cc1ccnc(C2(C)CCCN2S(=O)(=O)c2cccnc2)n1 (configuration not stated) | -0.7
O=c1c(=CS(=O)(=O)Nc2ccccc2)[nH]c(=O)n2cccc12 | 53.68
CCCC1C=CCN1C(=O)c1cc(COc2ccc3c(c2)OCO3)[nH]n1 (configuration not stated) | 5.15
O=C1[C@H]2CN(Cc3ccc(F)cc3)C[C@H]2CN1c1cncnc1 | -20.89
CCN(Cc1ccco1)C(=O)NCc1nnc2n1CCC2 | 11.78
CC(c1nc(C2CC2)no1)N1CCN(Cc2ccsc2)CC1 (configuration not stated) | 5.72
Cc1nc(N)cc(C2CCN2CCOc2ccccc2)n1 (configuration not stated) | -43.34
